The results in this text go back to PubChem BioAssay (NCI).

Structures are written as SMILES. Compounds without any hit were thinned out: in the full panel of roughly 83,000, 20% have a hit.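 A percent growth of 40 corresponds to 60% growth inhibition; 0 means no net growth; -100 means all cells died. Active threshold: below 10.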 A number with no mark means an inactive call. Calls of active or inactive are those of the source.

Some test systems named below: NCI-H226 lung; NCI-H322M lung; HOP-62 NSCLC; NCI-H460 lung; NCI-H522 lung; A549/ATCC NSCLC; 786-0 renal; COLO 205 colon; DU-145 prostate; K-562 leukemia; MALME-3M melanoma; MDA-MB-231 breast; RXF 393 renal; SF-268 CNS; SF-295 CNS; SF-539 CNS; UACC-257 melanoma; M14 melanoma; HCT-15 colon.
Holding throughout (test): NCI-60 one-dose screen, 48 h (100 = growth as untreated, 0 = no growth, -100 = all killed)
What all share (details): 10 µM unless noted

For the molecule `O=c1ccn(C2OC(CO)C(O)C2F)c(=O)[nH]1` (stereo unspecified), the growth is 101% with NCI-H226 lung; 117% with NCI-H322M lung; 103% with HOP-62 NSCLC; 113% in the test on NCI-H460 lung; 109% in the test with NCI-H522 lung; 109% with A549/ATCC NSCLC. For the same molecule, the growth with 786-0 renal was 99.2%; in the test with COLO 205 colon, 128%; in the test with DU-145 prostate, 119%; in the test on K-562 leukemia it was 117%; in the test on MALME-3M melanoma, 116%; in the test with MDA-MB-231 breast it was 117%. Further, the growth with RXF 393 renal is 132%; in the test with SF-268 CNS, 111%; with SF-295 CNS, 105%; in the test with SF-539 CNS, 103%; in the test on UACC-257 melanoma, 114%; with M14 melanoma, 108%. For the same molecule, the growth in the test with HCT-15 colon was 112%.

As for `COc1cccc(/C=C2\COc3ccc(O)c(O)c3C2=O)c1OC`, the growth in the test with NCI-H226 lung is 62.8%; in the test on NCI-H322M lung, 32.7%; in the test with HOP-62 NSCLC, 19%; with NCI-H460 lung, 3.8% (active); with NCI-H522 lung, -33.3% (active); with A549/ATCC NSCLC, 32.5%. Also, the growth in the test on 786-0 renal was -6.52% (active); in the test with COLO 205 colon, 72.7%; in the test with DU-145 prostate it was 2.64% (active); in the test with K-562 leukemia, -5.62% (active); in the test on MALME-3M melanoma, -75.9% (active); with MDA-MB-231 breast, -34.4% (active). The growth in the test on SF-268 CNS is 17.4%; in the test on SF-295 CNS it was 83.2%; in the test with SF-539 CNS it was -73% (active); in the test with UACC-257 melanoma, 26.8%; in the test on HCT-15 colon it was -10.7% (active).

As for `O=Cc1c[nH]c2ccc(NC(=O)OCc3ccccc3)cc12`, the growth in the test on NCI-H226 lung was 89.7%; in the test with NCI-H322M lung it was 88.6%; in the test on HOP-62 NSCLC, 105%; in the test on NCI-H460 lung, 68.4%; in the test on NCI-H522 lung, 94.1%; with A549/ATCC NSCLC, 106%. Besides, the growth in the test with 786-0 renal is 95.8%; with DU-145 prostate, 113%; with K-562 leukemia it was 72.2%; in the test with MALME-3M melanoma, 186%; in the test on MDA-MB-231 breast it was 88.4%; with RXF 393 renal it was 96.6%. The growth in the test on SF-268 CNS was 102%; with SF-539 CNS it was 110%; in the test on UACC-257 melanoma, 85.6%; with M14 melanoma, 105%; with HCT-15 colon, 67.1%.

In the case of `COc1ccc2[nH]cc(/C=C3/C(=O)Nc4ccc(Cl)cc43)c2c1`, the growth in the test on NCI-H226 lung is 60.1%; in the test on NCI-H322M lung it was 57.1%; with HOP-62 NSCLC, 64.8%; in the test on NCI-H460 lung it was 46.1%; in the test on NCI-H522 lung, -7.27% (active); with A549/ATCC NSCLC it was 56.6%. In addition, the growth with 786-0 renal is 43.2%; in the test on COLO 205 colon, 63.8%; with DU-145 prostate, 47.6%; in the test on K-562 leukemia, 27.4%; in the test with MALME-3M melanoma, 31.5%; in the test on MDA-MB-231 breast it was 28.2%. For the same molecule, the growth is 21.3% in the test on RXF 393 renal; 53.1% with SF-295 CNS; 67.8% in the test on SF-539 CNS; 68.5% with UACC-257 melanoma; 37.2% in the test with M14 melanoma; 30.4% with HCT-15 colon.

In the case of `CCCn1cnc2c1c(=O)n(CCCCC(C)=O)c(=O)n2C`, the growth in the test on NCI-H226 lung is 100%; in the test with HOP-62 NSCLC it was 101%; in the test on NCI-H460 lung, 103%; in the test with NCI-H522 lung, 113%; with A549/ATCC NSCLC, 95.8%; with 786-0 renal, 104%. The growth with COLO 205 colon was 104%; in the test on DU-145 prostate it was 118%; with K-562 leukemia it was 90.9%; in the test on MALME-3M melanoma, 113%; with MDA-MB-231 breast it was 104%; with RXF 393 renal it was 103%. Besides, the growth in the test with SF-268 CNS was 99.3%; in the test on SF-295 CNS, 118%; in the test with SF-539 CNS, 101%; with UACC-257 melanoma, 102%; in the test with M14 melanoma, 104%; in the test on HCT-15 colon it was 103%.

Take `S=C(Nc1ccc(C2=NCCN2)cc1)Nc1ccc(C2=NCCN2)cc1`: the growth in the test on NCI-H322M lung is 117%; in the test with HOP-62 NSCLC it was 99.6%; with NCI-H460 lung, 106%; in the test with NCI-H522 lung, 97.2%; in the test with A549/ATCC NSCLC, 99.9%; in the test on 786-0 renal it was 98.2%. In addition, the growth with DU-145 prostate was 107%; in the test on K-562 leukemia, 91.4%; in the test on MALME-3M melanoma, 111%; in the test on MDA-MB-231 breast, 113%; in the test with RXF 393 renal it was 101%; in the test on SF-268 CNS, 120%. Besides, the growth was 96.7% with SF-295 CNS; 93.4% in the test on SF-539 CNS; 93.8% in the test with UACC-257 melanoma; 94.5% with M14 melanoma; 101% in the test on HCT-15 colon.

Consider `Fc1ccc(-c2nnc(/C=C/c3cn(-c4ccccc4)nc3-c3ccccc3)o2)cc1`, for which the growth was 92.8% with NCI-H226 lung; 95.5% in the test with NCI-H322M lung; 87.4% in the test on HOP-62 NSCLC; 78.6% in the test with NCI-H460 lung; 85.3% with NCI-H522 lung; 75.2% in the test on A549/ATCC NSCLC. Besides, the growth in the test on 786-0 renal is 89.8%; in the test on COLO 205 colon, 94.2%; in the test on DU-145 prostate, 110%; in the test on K-562 leukemia, 107%; in the test with MALME-3M melanoma, 88.9%; in the test with MDA-MB-231 breast, 94.2%. For the same molecule, the growth in the test on RXF 393 renal was 105%; with SF-268 CNS, 103%; with SF-295 CNS, 94.4%; with SF-539 CNS, 89.1%; in the test on M14 melanoma, 93.1%; in the test on HCT-15 colon, 96.1%.

Consider `[O-]/[N+](=C\C=C\c1ccccc1)c1ccccc1`, for which the growth is 97.8% in the test on NCI-H226 lung; 113% in the test on NCI-H322M lung; 116% in the test on HOP-62 NSCLC; 107% in the test with NCI-H460 lung; 102% with NCI-H522 lung; 144% with A549/ATCC NSCLC. Further, the growth in the test on 786-0 renal was 101%; in the test with COLO 205 colon, 141%; with DU-145 prostate, 111%; in the test on K-562 leukemia, 98.1%; in the test on MALME-3M melanoma it was 158%; in the test on MDA-MB-231 breast it was 102%. For the same molecule, the growth in the test on RXF 393 renal is 405%; in the test with SF-268 CNS, 101%; in the test with SF-295 CNS, 102%; in the test with SF-539 CNS, 103%; with UACC-257 melanoma it was 127%; with M14 melanoma, 115%. Besides, in the test with HCT-15 colon, the growth is 104%.

In the case of `CO[C@H]1/C=C/O[C@@]2(C)Oc3c(C)c(O)c4c(O)c(c(/C=N/N5CCN(C)CC5)c(O)c4c3C2=O)NC(=O)/C(C)=C\C=C\C(C)[C@H](O)[C@@H](C)[C@@H](O)[C@@H](C)[C@@H](OC(C)=O)[C@@H]1C` (stereo partly specified), the growth is 84.5% in the test on NCI-H226 lung; 112% in the test on NCI-H322M lung; 99.4% with HOP-62 NSCLC; 103% in the test with NCI-H460 lung; 105% in the test on NCI-H522 lung; 97.1% with A549/ATCC NSCLC. For the same molecule, the growth is 96.6% in the test on 786-0 renal; 103% with COLO 205 colon; 104% in the test with DU-145 prostate; 100% with K-562 leukemia; 105% in the test with MALME-3M melanoma; 98.5% in the test on MDA-MB-231 breast. The growth with RXF 393 renal is 104%; in the test with SF-268 CNS, 109%; in the test with SF-295 CNS it was 98.8%; in the test on UACC-257 melanoma, 103%; with M14 melanoma it was 102%; in the test on HCT-15 colon it was 87.7%.
